Values joined by “and” are separate entries in the source; they are usually repeats but may differ in a detail not shown here. Identical values can stand only once. Inconclusive results are not listed. Active and inactive are the calls of the source. Unless noted, calls follow the shape of the dose curve; as a rule, active = well fitted curve in the direction sought with a large enough effect; inconclusive = small, poorly fitted or top-dose-only effect, or another doubt; inactive = no such curve, though single readings can be large; an effect the other way counts as inactive or inconclusive.
Key:
[1] = system: UISO; assay: qHTS assay to identify novel small-molecules to repurpose for Merkel cell carcinoma treatment (AID 1296009); conditions: MCC and control cell lines, CellTiter-Glo viability, 72 h; series mostly up to 46 µM; also: % is scaled to controls: 0 for no effect and ±100 for the full control effect; nearly all actives have a fitted effect of over 60% in size
In short: (§1)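 Cell viability, measured as CellTiter-Glo luminescence, was normalized between DMSO and no-cell wells. The cells had been exposed to 8- or 11-point compound dilutions for 72 hr at 37 degree celsius.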

[2] = system: WaGa; assay: as above; conditions: MCC and control cell lines, CellTiter-Glo viability, 72 h; series mostly up to 46 µM
In short: as §1

[3] = system: C33A; assay: Primary qHTS to identify gynecologic anti-cancer compounds using libraries of approved drugs and bioactive compounds (AID 1345084); conditions: Gynecologic cancer cell panel viability, ATPlite luminescence, 48 h; series mostly up to 57.5 µM; also: nearly all actives have a fitted effect of over 55% in size; also: potency is read from the fitted curve at half-maximal effect
In short: (§2)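 Luminescence from the ATPlite ATP-monitoring reagent indicates viable cell number; lower signal means cytotoxicity. Cells received compound 16 h after seeding and were exposed for 48 h across five concentrations.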

[4] = system: CAOV3; assay: as above; conditions: Gynecologic cancer cell panel viability, ATPlite luminescence, 48 h; series mostly up to 57.5 µM
In short: as §2

[5] = system: CASKI; assay: as above; conditions: Gynecologic cancer cell panel viability, ATPlite luminescence, 48 h; series mostly up to 57.5 µM
In short: as §2

[6] = system: Es-2; assay: as above; conditions: Gynecologic cancer cell panel viability, ATPlite luminescence, 48 h; series mostly up to 57.5 µM
In short: as §2

[7] = system: Hek293T; assay: as above; conditions: Gynecologic cancer cell panel viability, ATPlite luminescence, 48 h, control line for the selectivity index; series mostly up to 57.5 µM
In short: as §2

[8] = system: JEG-3; assay: as above; conditions: Gynecologic cancer cell panel viability, ATPlite luminescence, 48 h; series mostly up to 57.5 µM
In short: as §2

[9] = system: OV90; assay: as above; conditions: Gynecologic cancer cell panel viability, ATPlite luminescence, 48 h; series mostly up to 57.5 µM
In short: as §2

[10] = system: PA-1; assay: as above; conditions: Gynecologic cancer cell panel viability, ATPlite luminescence, 48 h; series mostly up to 57.5 µM
In short: as §2

[11] = system: SKOV3; assay: as above; conditions: Gynecologic cancer cell panel viability, ATPlite luminescence, 48 h; series mostly up to 57.5 µM
In short: as §2

[12] = system: Tov-21-G; assay: as above; conditions: Gynecologic cancer cell panel viability, ATPlite luminescence, 48 h; series mostly up to 57.5 µM
In short: as §2

[13] = system: Tov112D; assay: as above; conditions: Gynecologic cancer cell panel viability, ATPlite luminescence, 48 h; series mostly up to 57.5 µM
In short: as §2

[14] = system: HeLa; assay: as above; conditions: Gynecologic cancer cell panel viability, ATPlite luminescence, 48 h; series mostly up to 57.5 µM
In short: as §2

[15] = Drug repurposing screens with cells derived from glioblastoma tumor samples (AID 1345199); conditions: GBM patient neurospheres viability, ATP luminescence, 48 h; also: nearly all actives have a fitted effect of over 40% in size; also: potency is read from the fitted curve at half-maximal effect; as to activity, negative = cell killing: % is scaled to controls: 0 for no effect and ±100 for the full control effect
In short: (§3)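 Primary testing used CD133+ neurospheres from four GBM patients, seven concentrations, 48 h exposure and ATP-based viability; confirmation added three slower-growing patient lines.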

[16] = system: astro; assay: as above; conditions: viability, ATP luminescence, 48 h; series mostly up to 45.9 µM
In short: as §3

[17] = biological target: Nuclear receptor subfamily 1 group I member 2 (Rattus norvegicus) (UniProt Q9R1A7); assay: qHTS assay for small molecule activators of the rat pregnane X receptor (rPXR) signaling pathway (AID 651751; call rule not given here; also: 0% is about no effect); conditions: rPXR reporter cells, luciferase (One-Glo), 24 h
Chain of Nuclear receptor subfamily 1 group I member 2 (Rattus norvegicus) (Q9R1A7 whole entry, looked up): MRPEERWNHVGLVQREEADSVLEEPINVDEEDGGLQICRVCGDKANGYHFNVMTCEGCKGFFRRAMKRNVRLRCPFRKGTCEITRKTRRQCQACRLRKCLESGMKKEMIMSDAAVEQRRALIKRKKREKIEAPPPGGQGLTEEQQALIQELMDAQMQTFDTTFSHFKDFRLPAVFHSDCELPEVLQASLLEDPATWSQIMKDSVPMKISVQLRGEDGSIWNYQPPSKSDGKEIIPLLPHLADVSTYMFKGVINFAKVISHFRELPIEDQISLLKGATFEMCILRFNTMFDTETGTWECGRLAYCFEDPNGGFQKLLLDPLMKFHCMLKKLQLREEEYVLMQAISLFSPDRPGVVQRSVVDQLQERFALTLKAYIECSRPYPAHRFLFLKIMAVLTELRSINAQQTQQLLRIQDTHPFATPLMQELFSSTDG

[18] = qHTS assay for small molecule activators of the human pregnane X receptor (PXR) signaling pathway (AID 720659; call rule not given here; also: 0% is about no effect)
[19] = at 108 µM (top of the series), tumour line B
[20] = at 108 µM (top of the series), tumour line D
[21] = at 45.9 µM (top of the series), tumour line B
[22] = at 45.9 µM (top of the series), tumour line D
[23] = at 46 µM (top of the series), tumour line A

C[C@]12CC[C@H]3[C@@H](CCC4=CC(=O)CC[C@@]43C)[C@@H]1CC[C@@H]2C(=O)O
inactive: Potency [1] | Potency [2] | Potency [3] | Potency [4] | Potency [5] | Potency [6] | Potency [7] | Potency [8] | Potency [9] | Potency [10] | Potency [11] | Potency [12] | Potency [13]

COc1ccc(OC)c(CC(C)N)c1 (configuration not stated)
inactive: Potency [1] | Potency [2] | Potency [3] | Potency [4] | Potency [5] | Potency [6] | Potency [14] | Potency [7] | Potency [8] | Potency [9] | Potency [10] | Potency [12] | Potency [13] | activity, negative = cell killing [15, 19] -6.52% | activity, negative = cell killing [15, 20] -16.6%

COc1ccc2[nH]cc(CCN(C(C)C)C(C)C)c2c1
inactive: Potency [1] | Potency [2] | Potency [3] | Potency [4] | Potency [5] | Potency [6] | Potency [14] | Potency [7] | Potency [8] | Potency [9] | Potency [10] | Potency [11] | Potency [12] | Potency [13] | activity, negative = cell killing [15, 19] -6.42% | activity, negative = cell killing [15, 20] -9.85%
active: Potency ([15]; tumour line A) 44.7 µM

CN(C)CCc1c[nH]c2ccccc12
inactive: Potency [1] | Potency [2] | Potency [3] | Potency [4] | Potency [5] | Potency [6] | Potency [14] | Potency [7] | Potency [8] | Potency [9] | Potency [10] | Potency [11] | Potency [12] | Potency [13] | activity, negative = cell killing [15, 19] -3.73% | activity, negative = cell killing [15, 20] -2.02%

CCNc1nc(Cl)nc(NCC)n1
inactive: Potency [1] | Potency [2] | Potency [3] | Potency [4] | Potency [5] | Potency [6] | Potency [14] | Potency [7] | Potency [8] | Potency [9] | Potency [10] | Potency [11] | Potency [12] | Potency [13] | activity, negative = cell killing [15, 21] -2.74% | activity, negative = cell killing [15, 22] -21.4% | activity, negative = cell killing [15, 23] -24.7% | Potency [16] | max response [17] -3.28% | outcome [18]

O=C1NCN(c2ccccc2)C12CCN(CCCOc1ccc(F)cc1)CC2
inactive: Potency [1] | Potency [2] | Potency [3] | Potency [4] | Potency [5] | Potency [6] | Potency [14] | Potency [8] | Potency [9] | Potency [10] | Potency [11] | Potency [12] | Potency [13]

Cc1c(Cl)c(=O)oc2cc(OP(=O)(OCCCl)OCCCl)ccc12
inactive: Potency [1] | Potency [2] | Potency [3] | Potency [4] | Potency [5] | Potency [6] | Potency [14] | Potency [7] | Potency [8] | Potency [10] | Potency [11] | Potency [12] | Potency [13] | activity, negative = cell killing [15, 21] -10.4% | activity, negative = cell killing [15, 22] -23.1% | Potency [16]

CCOC(=O)NC(C)(C)Cc1ccc(Cl)cc1
inactive: Potency [1] | Potency [2] | Potency [3] | Potency [4] | Potency [5] | Potency [6] | Potency [14] | Potency [7] | Potency [8] | Potency [9] | Potency [10] | Potency [12] | Potency [13] | activity, negative = cell killing [15, 21] 0.659% | activity, negative = cell killing [15, 22] -16.7% | Potency [16]

CCOC(=O)NC(O)C(Cl)(Cl)Cl (configuration not stated)
inactive: Potency [1] | Potency [2] | Potency [3] | Potency [4] | Potency [5] | Potency [6] | Potency [14] | Potency [7] | Potency [8] | Potency [9] | Potency [10] | Potency [11] | Potency [12] | Potency [13] | activity, negative = cell killing [15, 21] -7.26% | activity, negative = cell killing [15, 22] -2.34% | activity, negative = cell killing [15, 23] -17.3%

C[C@]12CC[C@H]3[C@@H](CCC4=CC(=O)CC[C@@H]43)[C@@H]1CC[C@@H]2O
inactive: Potency [1] | Potency [2] | Potency [3] | Potency [5] | Potency [6] | Potency [7] | Potency [8] | Potency [9] | Potency [11] | Potency [12] | Potency [13] | activity, negative = cell killing [15, 21] 2.47% and -10.2%
active: Potency [14] 2.24 µM | Potency [10] 10 µM

CCCCC1C(=O)NC(=O)N(C2CCCCC2)C1=O (configuration not stated)
inactive: Potency [1] | Potency [2] | Potency [3] | Potency [5] | Potency [6] | Potency [14] | Potency [7] | Potency [8] | Potency [9] | Potency [10] | Potency [11] | Potency [12] | Potency [13] | activity, negative = cell killing [15, 21] 0.883% | activity, negative = cell killing [15, 22] 0.724% | activity, negative = cell killing [15, 23] -28.6% | Potency [16]

CCC1(c2ccccc2)CCC(=O)NC1=O (configuration not stated)
inactive: Potency [1] | Potency [2] | Potency [3] | Potency [4] | Potency [5] | Potency [6] | Potency [14] | Potency [7] | Potency [8] | Potency [9] | Potency [10] | Potency [11] | Potency [12] | Potency [13] | activity, negative = cell killing [15, 21] -10.4% | activity, negative = cell killing [15, 22] -10.3% | activity, negative = cell killing [15, 23] -28.9% | Potency [16]

CNC(C)Cc1ccccc1OC (configuration not stated)
inactive: Potency [1] | Potency [2] | Potency [3] | Potency [4] | Potency [5] | Potency [6] | Potency [14] | Potency [7] | Potency [8] | Potency [9] | Potency [10] | Potency [11] | Potency [12] | Potency [13] | activity, negative = cell killing [15, 21] -11.6% | activity, negative = cell killing [15, 22] -21% | activity, negative = cell killing [15, 23] -24.5% | Potency [16]

COc1cc(C[C@@H](C)N)c(OC)cc1Br
active: Potency ([15]; tumour line A) 35.5 µM
inactive: Potency [1] | Potency [2] | Potency [3] | Potency [4] | Potency [6] | Potency [14] | Potency [7] | Potency [8] | Potency [10] | Potency [11] | Potency [12] | Potency [13] | activity, negative = cell killing [15, 19] -21.6%

CC(Cc1ccc2c(c1)OCO2)NO (configuration not stated)
inactive: Potency [1] | Potency [2] | Potency [3] | Potency [4] | Potency [5] | Potency [6] | Potency [14] | Potency [7] | Potency [8] | Potency [9] | Potency [10] | Potency [11] | Potency [12] | Potency [13] | activity, negative = cell killing [15, 19] -8.99% | activity, negative = cell killing [15, 20] -8.83%

C[N+](C)(C)CCOC(=O)C(O)(c1ccccc1)c1ccccc1
inactive: Potency [1] | Potency [2] | Potency [3] | Potency [4] | Potency [5] | Potency [6] | Potency [14] | Potency [7] | Potency [8] | Potency [9] | Potency [10] | Potency [11] | Potency [12] | Potency [13] | activity, negative = cell killing [15, 21] -4.79% | activity, negative = cell killing [15, 22] -23.3% | Potency [16]

Source: PubChem BioAssay (NCATS)
